Experimental data: PubChem BioAssay AID641 (Vanderbilt High Throughput Screening Facility, 2007)
Out of some 58,000 compounds screened, about 3,400 (5.9%) were called active. The list comes from a sample in which actives are over-represented; it also holds similar structures and randomly drawn compounds. Unmarked numbers belong to inactive results.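 Rule for the calls: active = luminescence count or its row- and column-corrected plate score outside the 99.7% band of the plate's sample wells, on either side; inactive = the rest.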

The compounds below were run against D(1A) dopamine receptor (Homo sapiens) (UniProt P21728) (assay: D1 CRE-luciferase signal change, two-sided – cell-based, HEK293 D1, dopamine EC30, D1 allosteric modulator project, primary screen (AID 641)). Settings: dopamine EC30 potentiation, at 10 µM, actives deviate in either direction.
D(1A) dopamine receptor (Homo sapiens), sequence (P21728 whole entry, looked up): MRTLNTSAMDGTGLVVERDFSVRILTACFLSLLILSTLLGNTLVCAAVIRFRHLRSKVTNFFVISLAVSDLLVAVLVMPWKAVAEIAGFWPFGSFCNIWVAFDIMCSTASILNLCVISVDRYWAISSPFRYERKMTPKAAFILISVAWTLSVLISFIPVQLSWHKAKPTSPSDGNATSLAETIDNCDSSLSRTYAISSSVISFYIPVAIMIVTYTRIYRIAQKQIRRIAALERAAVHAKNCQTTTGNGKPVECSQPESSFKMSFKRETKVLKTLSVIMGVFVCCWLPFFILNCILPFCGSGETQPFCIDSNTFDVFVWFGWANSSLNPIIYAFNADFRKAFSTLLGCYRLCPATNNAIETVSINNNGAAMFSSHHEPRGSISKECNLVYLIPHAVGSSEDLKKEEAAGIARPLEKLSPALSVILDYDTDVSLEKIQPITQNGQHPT
Compound `Cc1ccc(C(CC(=O)O)Nc2nc(N3CCCCC3)nc(N3CCCCC3)n2)cc1` (stereo not drawn) has a B-score of -0.363. For `CSCCC1NC2(C(=O)Nc3ccc(Cl)cc32)[C@@H]2C(=O)N(C3CCCC3)C(=O)[C@H]12` (stereo partly drawn), the B-score was 0.395. For `O=c1c2c(nc3n1CCCCC3)sc1c(O)cccc12`, the B-score was -6.41 (active). Work on `COc1ccc(CC(=O)Nc2ccc(-c3nnc(-c4ccccc4)o3)cc2)cc1` yielded a B-score of 0.0608. Work on `CCN(CC)C(=O)C1CCC(C)(C(=O)O)C1(C)C` (stereo not drawn) yielded a B-score of -0.39. In the case of `Cc1nc(Nc2ccc3c(c2)OCCO3)c2nnn(Cc3ccccc3Cl)c2n1`, the B-score is reported as -2.58. With `O=C(Nc1ccc2c(c1)OCCO2)c1ccncc1` the B-score was -1.34. `O=C(O)C1CC(=O)N(Cc2cccnc2)C1` (stereo not drawn) gave a B-score of -0.0843. `Cc1ccc(OCc2nc(C#N)c(N3CCCC3)o2)cc1` was tested, and the B-score was 2.17. `O=C(NCc1ccccn1)c1ccc2nc(-c3ccco3)c(-c3ccco3)nc2c1` was tested, and the B-score was 7.64 (active). `COCCNC(=O)C(c1ccc(C)o1)N(Cc1ccccc1)C(=O)Cn1nnc2ccccc21` (stereo not drawn) was tested, and the B-score was 0.0616. In the case of `CCCC(=O)N=c1sc2cccc(F)c2n1C`, the B-score is reported as 0.69. `Cn1c(=O)c2c(nc(CN3CCOCC3)n2Cc2ccccc2)n(C)c1=O` gave a B-score of -0.887. `COc1ccc(Nc2cc(C)nc(-n3nc(C)cc3C)n2)cc1` was tested, and the B-score was 7.36 (active). `COC(=O)c1cc(OC)c(OC)cc1NC(=O)C1CCCO1` (stereo not drawn) showed a B-score of 3.46. Compound `COc1ccc(NC(=O)CN(C)S(=O)(=O)c2ccccc2)cc1OC` has a B-score of -0.205. With `CC(C)OCCCNc1ncnc2c1[nH]c1ccc(F)cc12` the B-score was -3.37 (active). With `CCOC(=O)c1c(NC(=O)CSc2nnc(Cc3csc(N)n3)n2C)sc(C)c1C` the B-score was 4.94 (active). For `CN1CCN(c2ccc(NC(=O)COc3ccc(Cl)cc3Cl)cc2)CC1`, the B-score was -5.29 (active). For `CC(C)(C)Oc1ncc(Br)c(OC(C)(C)C)n1`, the B-score was 0.0357. For `COc1cccc(NC(=O)Nc2nnc(N3CCCCC3C)s2)c1` (stereo not drawn), the B-score was -0.931. With `CCc1ccccc1N(CC(=O)NCCSCc1ccco1)S(C)(=O)=O` the B-score was 0.0216. `COc1ccc(OC)c2[nH]c(=O)c(CCNC(=O)C(C)(C)C)cc12` was tested, and the B-score was -0.197. For `COCC(C)N=CC1=C(O)CC(C)(C)CC1=O` (stereo not drawn), the B-score was 0.0482. Work on `Cc1nc2sc(C(c3ccco3)N3CCOCC3)c(O)n2n1` (stereo not drawn) yielded a B-score of 0.108. `COc1ccc2c(Cl)c(-c3nnco3)sc2c1` was tested, and the B-score was -2.33. `COc1ccc(NC(=O)c2cccc(NC(=O)c3ccco3)c2)c(OC)c1` was tested, and the B-score was -0.0282. `CCOc1cc(CN2CCN(C(=O)CC(C)C)CC2)ccc1OC` was tested, and the B-score was 0.0601. `CCN(CC)CCN1C(=O)C(=O)/C(=C(/O)c2ccc(OC)c(OC)c2)C1c1ccccn1` (stereo not drawn) was tested, and the B-score was -0.322. For `C=CCNC(=O)CCCOc1cccc(C)c1`, the B-score was 0.267. `O=C(CSc1nnc(-c2cccs2)n1-c1ccccc1)NCc1ccco1` showed a B-score of 0.124. `COc1ccc(-c2ccc(Nc3ccc(S(=O)(=O)N4CCCC4)cc3)nn2)cc1OC` gave a B-score of 1.72. Compound `COc1ccc(CCN2CNc3c(c(=O)n(C)c(=O)n3C)C2)cc1OC` has a B-score of -0.27. In the case of `CCOC(=O)c1c(NC(=O)CSc2nnc(C)c(=O)[nH]2)sc2c1CCC2`, the B-score is reported as 1.36. `CCc1nnc(NC(=O)C2CCCN2S(=O)(=O)c2ccccc2)s1` (stereo not drawn) showed a B-score of -0.0231. With `CC1CCN(c2oc(-c3ccccc3F)nc2C#N)CC1` the B-score was 8.13 (active). In the case of `CN=C1SC(C(=O)O)CC(=O)N1C` (stereo not drawn), the B-score is reported as -0.346. Work on `CCOc1cc(C(=S)N2CCOCC2)ccc1O` yielded a B-score of 0.0105. `COC(=O)C(C)Sc1nc2c(c(=O)n(C)c(=O)n2C)n1Cc1cccc(C)c1` (stereo not drawn) showed a B-score of 0.892. In the case of `Cc1ccc(-c2noc(CCC(N)=O)n2)cc1`, the B-score is reported as -0.953. `CC1=C(C(N)=O)C(c2ccc3c(c2)OCO3)n2nc(-c3cccc(C)c3)nc2N1` (stereo not drawn) gave a B-score of 0.00602. In the case of `CC1Cc2ccccc2N1C(=O)Cn1cnc2ccccc2c1=O` (stereo not drawn), the B-score is reported as -0.115. `CCOC(=O)NC(C(F)(F)F)(C(F)(F)F)P(=O)(c1ccccc1)c1ccccc1` showed a B-score of -0.00139. With `CCCc1[nH]nc2c1C(C1CC=CCC1)C(C#N)=C(N)O2` (stereo not drawn) the B-score was -0.104. With `COC(=O)c1ccc(/C=N\n2c(C)nnc2C)cc1` the B-score was -1.78. `Cc1ccc(C(c2sc3nc(C)nn3c2O)N2CCN(c3ccccc3)CC2)cc1` (stereo not drawn) was tested, and the B-score was -3.44 (active). `COc1ccc(-c2nnn(Cc3nc(N)nc(N4CCCCC4)n3)n2)cc1` was tested, and the B-score was 5 (active). Work on `COc1ccc(CCn2nnnc2C(c2ccccc2)N2CCN(C)CC2)cc1OC` (stereo not drawn) yielded a B-score of 0.116. With `CCCCCn1c(SCCC(C)C)nc2c1c(=O)[nH]c(=O)n2C` the B-score was 0.151. For `N#CC1=C(N)OC2=C(C(=O)CCC2)C1C1CC=CCC1` (stereo not drawn), the B-score was -0.19. Work on `O=C(CN1CCN(CC(=O)Nc2ccc3c(c2)OCO3)CC1)Nc1ccc(F)cc1` yielded a B-score of -0.0409. With `CCn1c(SCCC(C)C)nnc1-c1c[nH]c2ccccc12` the B-score was -1.04. In the case of `c1ccc2[nH]c(-c3nc4ccccc4[nH]3)nc2c1`, the B-score is reported as -2.93 (active). Compound `CSC1=NCCN1C(=O)c1ccc(S(=O)(=O)N2CCOCC2)cc1` has a B-score of -0.521. For `CC1C(c2ccccc2)=[N+]([O-])C2(CCCC2)N1O` (stereo not drawn), the B-score was 0.0193. In the case of `C=C(C)COc1ccc(-c2n[nH]c(C)c2-c2ccccc2)c(O)c1`, the B-score is reported as 0.197. `O=C1CCCN1CCCNc1ncnc2c1[nH]c1ccccc12` gave a B-score of -0.02. For `CCOc1ccc(Cn2c(SCCCCC#N)nc3c2c(=O)n(C)c(=O)n3C)cc1OCC`, the B-score was 10.1 (active). For `O=C(O)Cc1ccc(NC(=O)c2cccs2)cc1`, the B-score was -1.14. In the case of `Cc1ccc(-n2ncc3c2ncn2nc(-c4ccco4)nc32)c(C)c1`, the B-score is reported as 0.753. `COc1cc2[nH]c(=O)n(CCC(=O)NC3CCN(Cc4ccccc4)CC3)c(=O)c2cc1OC` showed a B-score of -0.633. `Cc1ccc(S(=O)(=O)Nc2ccccc2CNc2c(C)n(C)n(-c3ccccc3)c2=O)cc1` showed a B-score of 1.04. `COc1ccc(-n2ncc3c(N4CCc5ccccc54)ncnc32)cc1` was tested, and the B-score was -3.03 (active). For `Clc1ccc(Cn2ncc3c(NCc4cccnc4)ncnc32)cc1`, the B-score was -2.9 (active). `c1ccc(Nc2nc(-c3ccncc3)cs2)nc1` showed a B-score of -2.02. Work on `CC(C)Nc1nc(N(c2ccccc2)c2ccccc2)nc(-n2ccnc2)n1` yielded a B-score of 0.848. In the case of `COC(=O)C1=C(C)NC2=C(C(=O)c3ccccc32)C1c1ccc(-c2ccc(C(=O)O)cc2)o1` (stereo not drawn), the B-score is reported as 6.14 (active). `CCn1c(Cc2ccccc2)nnc1SCC(=O)Nc1ccccc1` showed a B-score of -0.326. In the case of `Cc1nc2sc(C(c3ccco3)N3CCC4(CC3)OCCO4)c(O)n2n1` (stereo not drawn), the B-score is reported as -0.00625. For `COc1ccc(Br)cc1S(=O)(=O)N1CCN=C1C`, the B-score was -0.0562. Compound `Cc1cccc(N2CCN(C(c3ccccc3)c3nnnn3CC3CCCO3)CC2)c1C` (stereo not drawn) has a B-score of -1.87. For `COC(=O)Cc1cc(=O)n(-c2nc3ccccc3s2)[nH]1`, the B-score was 0.0542. Work on `CCOC(=O)c1sc(NC(=O)CSc2ncccn2)c(C#N)c1C` yielded a B-score of 1.81. Compound `Cc1ccccc1NC(=O)c1cnn(-c2ccccc2)c1NC(=O)c1ccco1` has a B-score of -0.921. Work on `CC1(C)CC(=O)C=C(NC2CC(C)(C)NC(C)(C)C2)C1` yielded a B-score of -0.998. `COc1ccc(S(=O)(=O)N2CCCCC2)cc1Br` gave a B-score of -1.56. In the case of `Cc1noc(NS(=O)(=O)c2ccc(NC(=O)C34CCC(CC3)C4)cc2)c1C`, the B-score is reported as -0.488. `CCN1CCN(Cc2c(O)ccc3c(=O)c(-c4ccc(OC)c(OC)c4)c(C(F)(F)F)oc23)CC1` was tested, and the B-score was -0.698. For `Cc1c(-c2nn(C)c(=O)c3ccccc23)oc2ccc(F)cc2c1=O`, the B-score was 1.77. `O=C(O)CSCc1nc2ccccc2s1` was tested, and the B-score was -0.539. In the case of `O=C(Cn1cnc2c(cnn2-c2ccc(F)cc2)c1=O)NCCc1ccccc1`, the B-score is reported as -0.343. Compound `Cc1ccc2c(c1)N(CCCC(=O)NCc1cccnc1)C(=O)CO2` has a B-score of -0.742. In the case of `Cc1ccc(C(c2nnnn2C(C)(C)C)N2CCc3ccccc3C2)cc1` (stereo not drawn), the B-score is reported as -2.5 (active). In the case of `COc1ccccc1NC1=NC(c2ccc(Cl)cc2)N=C(N)N1` (stereo not drawn), the B-score is reported as -3.3. `CCOC(=O)c1cnc2sccn2c1=O` showed a B-score of -0.341. Work on `COCCN1Cc2cccc(C(=O)Nc3ccccc3OC)c2C1=O` yielded a B-score of 0.446. `Cc1onc(-c2ccccc2)c1C(=O)N1CCOCC1` gave a B-score of -1.43. For `COc1ccc(-c2nnco2)cc1OC`, the B-score was 9.98 (active). `CCCSc1nc2c(c(=O)[nH]c(=O)n2C)n1CCc1ccccc1` was tested, and the B-score was 18 (active). `COc1ccc(N(CC(=O)NC2CCCCCCC2)S(=O)(=O)c2c(C)nn(C)c2C)cc1` showed a B-score of -0.289. `Cc1nn2c3ccccc3nc2n(C)c1=O` showed a B-score of 0.34. For `Cc1ccc(-n2ncc3c(N4CCN(c5ccc(F)cc5)CC4)ncnc32)c(C)c1`, the B-score was -2.95 (active). `O=C(O)C1CCCN(S(=O)(=O)c2cccc3cccnc23)C1` (stereo not drawn) gave a B-score of 0.0158. Work on `COc1ccc(CCNS(=O)(=O)c2ccc(F)cc2)cc1OC` yielded a B-score of 3.09. Compound `Cc1cc(NC(=O)CN2CCCCC2C)nc2c1c(=O)oc1ccccc12` (stereo not drawn) has a B-score of -0.0379. Work on `COc1ccccc1N1CCN(Cc2ccc(OC)c3ccccc23)CC1` yielded a B-score of -0.325. With `N#Cc1nc(Cc2ccccc2)oc1NCCc1ccccc1` the B-score was 4.08 (active). In the case of `CCOCC(=O)Nc1sc2c(c1C(=O)OCC)CCCC2`, the B-score is reported as -0.0785.
